The target in this assay is T1, Phosphorylase b kinase gamma catalytic chain, liver/testis isoform (Homo sapiens) (UniProt P15735).
T1 sequence (whole entry): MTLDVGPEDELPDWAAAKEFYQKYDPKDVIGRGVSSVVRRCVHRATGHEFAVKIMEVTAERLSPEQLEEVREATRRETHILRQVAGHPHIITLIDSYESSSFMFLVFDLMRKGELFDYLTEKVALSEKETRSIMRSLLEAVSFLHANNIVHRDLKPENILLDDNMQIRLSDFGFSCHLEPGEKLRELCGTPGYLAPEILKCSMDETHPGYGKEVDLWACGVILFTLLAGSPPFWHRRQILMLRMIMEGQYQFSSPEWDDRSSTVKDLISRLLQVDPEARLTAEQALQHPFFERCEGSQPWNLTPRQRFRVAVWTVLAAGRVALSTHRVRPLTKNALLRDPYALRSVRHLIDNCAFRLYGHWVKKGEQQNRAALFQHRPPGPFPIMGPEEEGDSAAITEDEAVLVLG
Conditions: at 0.1 µM.
As for `CCS(=O)(=O)c1ccc(OC)c(Nc2ncc(-c3cccc(-c4ccccc4F)c3)o2)c1`, the inhibition (commonly the change of the read-out against control, counted positive when it falls) was determined as 0.01%.
On to `C/C(Nc1ccc(S(N)(=O)=O)cc1)=C1/C(=O)Nc2ccccc21`, for which the inhibition is -0.73%.
Regarding `CN(C)CCOc1ccc(-c2cc(-c3ccc4c(c3)CCC4=NO)c(-c3ccncc3)o2)cc1`, the inhibition is -1.99%.
Turning to `CCc1cccc(CC)c1/C=C/c1cncc(C(=O)NC)c1`, the inhibition came to 3.56%.
On to `COc1ccc2cc(-c3c(-c4ccncc4)nc(-c4ccc(S(C)(=O)=O)cc4C)n3C)ccc2c1`, for which the inhibition was determined as 5.31%.
Next, `CCS(=O)(=O)c1ccc(OC)c(Nc2ncc(-c3ccccc3Cl)o2)c1`: 1.67%.
Next, `COc1cc2ncn(-c3cc(OCCc4ccccc4)c(C(N)=O)s3)c2cc1OC`: 1.37%; `CN1CCN(CCCNc2nc3ccc(Oc4ccc(NC(=O)Nc5cc(C(F)(F)F)ccc5F)cc4)cc3[nH]2)CC1`: 2.23%; `Cc1ccc(NC(=O)c2ccoc2)cc1-c1ccc(C(=O)NCC2CC2)cc1`: 3.37%.
Next, `COc1ccc2cc(-c3c(-c4ccncc4)nc(-c4ccc([S+](C)[O-])cc4C)n3C)ccc2c1` (centres undefined): -1.33%.
Turning to `O=C(NCC1CC1)c1ccc(-c2cccc(C(=O)NC3CC3)c2)cc1`, the inhibition turned out to be 2.3%.
As to `O=C(Nc1n[nH]c2cc(-c3cc(F)ccc3F)ccc12)C1CC1`, the inhibition amounted to 3.06%.
The value for `COc1cc(N2CCN(C(C)C)CC2)ccc1Nc1nc(Nc2ccc(F)cc2C(=O)NC[C@@H](O)CO)c2cc[nH]c2n1` was 6.76%; that for `NC(=O)c1cc(-c2ccncc2)cc(-c2ccccc2)c1N` was 5.49%.
`Fc1ccc(-c2ncn(C3CCNCC3)c2-c2ccnc(Oc3ccc4c(c3)OCO4)n2)cc1`: the inhibition was 7.66%.
As for `FC(F)(F)c1cccc(Nc2nccc(-c3cnn4nc(-c5ccccc5)ccc34)n2)c1`, the inhibition is 2.99%.
With `COc1cc2ncn(-c3cc(OCc4ccccc4C(F)(F)F)c(C(C)=O)s3)c2cc1OC`, the inhibition turned out to be 4.43%.
The value for `Fc1ccc(-c2ncn(CCCN3CCOCC3)c2-c2ccncc2)cc1` was -0.42%; that for `NS(=O)(=O)c1ccc(Nc2cc(-c3ccc(O)c(F)c3)n[nH]2)cc1` was -5.86%.
In the case of `CN(C)CCCNc1nccc(-c2c(-c3ccc(F)cc3)nn3cc(C(F)(F)F)ccc23)n1`, the inhibition was 2.52%.
In the case of `Fc1ccc(-c2c(-c3ccncc3)nc3n2CCS3)cc1`, the inhibition was found to be 1.99%.
Turning to `O=C(Nc1n[nH]c2nc(-c3ccco3)ccc12)C1CC1`, the inhibition is 0.75%.
For `C[C@@H](Oc1cc(-n2cnc3ccc(OCC4CCN(C)CC4)cc32)sc1C(N)=O)c1ccccc1Cl`, the inhibition turned out to be 8.59%.
In the case of `c1ccc(-c2n[nH]cc2-c2ccnc(-c3ccc(OCCN4CCOCC4)cc3)c2)nc1`, the inhibition is -1.14%.
As for `O=C1Nc2ccccc2/C1=C/Nc1ccc(-n2cncn2)cc1`, the inhibition came out at 5.95%.
Turning to `c1ccc(Oc2ccc(Nc3ncc(-c4ccccc4)o3)cc2)cc1`, the inhibition was 1.62%.
With `CCN(CC)Cc1ccc(Nc2nccc(-c3cnn4ncccc34)n2)cc1`, the inhibition is 5.93%.
`Cc1ccc(C(=O)NC(C)C)cc1-c1ccc(C(=O)NCC2CC2)cc1`: the inhibition was -5.49%.
On to `COc1cc2ncn(-c3cc(OCc4cccs4)c(C(N)=O)s3)c2cc1OC`, for which the inhibition was 3.82%.
As to `O=C(Nc1ccc(Oc2ccc3[nH]c(NC(=O)c4ccccc4)nc3c2)cc1)Nc1cc(C(F)(F)F)ccc1F`, the inhibition was found to be 3.99%.
In the case of `COc1ccc(-c2ccc3c(NC(=O)C4CC4)n[nH]c3n2)cc1`, the inhibition came out at 0.93%.
On to `COc1cc(Nc2ncc3c(C)nc(-c4cccc(C(F)(F)F)c4)n3n2)cc(OC)c1OC`, for which the inhibition was found to be 4.94%.
The value for `Fc1ccc(-c2ncn(C3CCNCC3)c2-c2ccnc(Oc3ccc(F)c(F)c3)n2)cc1` was 4.85%.
In the case of `NS(=O)(=O)c1ccc(N/N=C2\C(=O)Nc3ccc(C(=O)NCCCn4ccnc4)cc32)cc1`, the inhibition worked out at 3.91%.

These data come from ChEMBL document CHEMBL1961873, “Compounds: GSK PKIS; Assays: Nanosyn kinase panel” (2012).
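Also: values are mean inhibition of PHKG2.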
